This excerpt belongs to a sample that is enriched for hits.
Giardia FBPA inh: inhibitors of Giardia lamblia fructose-1,6-bisphosphate aldolase | A8B2U2 | purified Giardia FBPA | Potency, µM (doses to about 59.6 µM), for the others: at the highest dose activity, negative = inhibition, hits mostly inhibitors | actives 0.71% (n = 290,000) | AID 2451; also: potency is read from the fitted curve at half-maximal effect; % is scaled to controls: 0 for no effect and ±100 for the full control effect; nearly all actives have a fitted effect of over 55% in size
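Giardia FBPA (40 nM reagent) was preincubated 10 min at RT with compound (up to 57.5 uM final), then substrate plus GAPDH/TPI/NAD/arsenate coupling system with diaphorase/resazurin was added; resorufin fluorescence (525/598 nm) was read after 20 min.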
LmPK inhibitor: LmPK (Leishmania mexicana) enzyme inhibition; actives 0.37% (n = 290,000); AID 1721; Potency, µM (highest dose often 57.5 µM), for inactives: at the top dose activity change, negative = inhibition, usual class: inhibitors; purified LmPK, Kinase-Glo ATP luminescence, 1 h; also: potency is read from the fitted curve at half-maximal effect; % is scaled to controls: 0 for no effect and ±100 for the full control effect
Target sequence (Q27686 whole entry, looked up): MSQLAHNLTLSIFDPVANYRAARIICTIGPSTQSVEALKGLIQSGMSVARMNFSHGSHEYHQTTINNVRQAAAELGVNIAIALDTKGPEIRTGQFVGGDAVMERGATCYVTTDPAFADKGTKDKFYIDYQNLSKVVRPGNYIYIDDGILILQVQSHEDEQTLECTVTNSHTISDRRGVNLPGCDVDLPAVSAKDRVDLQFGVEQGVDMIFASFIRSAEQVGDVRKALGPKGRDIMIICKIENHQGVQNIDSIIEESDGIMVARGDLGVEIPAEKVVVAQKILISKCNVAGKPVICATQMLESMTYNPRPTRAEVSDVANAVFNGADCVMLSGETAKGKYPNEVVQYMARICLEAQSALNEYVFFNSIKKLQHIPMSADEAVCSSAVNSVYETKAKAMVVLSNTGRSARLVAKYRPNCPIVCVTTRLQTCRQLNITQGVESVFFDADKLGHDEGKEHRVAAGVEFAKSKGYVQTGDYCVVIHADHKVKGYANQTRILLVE
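Kinase-Glo luminescence read after 1 h RT reaction of 0.1 nM LmPK with 0.5 mM PEP and 0.1 mM ADP. Activity scaled between uninhibited and enzyme-free controls.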
Shiga toxin inh: inhibitors of Shiga toxin in Vero cells. Vero cells, Shiga toxin protein synthesis inhibition reporter. inhibition, % at 38.7 µM. actives 9.2% (n = 290,000); in the data active = inhibition mostly above about 28%, no sharp cut-off; inactive = mostly below about 43%; also: 0% is about no effect
TbPYK inhibitor: inhibitors of Trypanosoma brucei pyruvate kinase; Q57TT1; TbPYK enzyme, Kinase-Glo Plus ATP luminescence, 45 min; Potency, µM (series often up to 76.8 µM), without a hit: top-dose activity, negative = inhibition, actives largely listed as inhibitors; actives 0.12% (n = 410,000); AID 624173; also: potency is read from the fitted curve at half-maximal effect; % is scaled to controls: 0 for no effect and ±100 for the full control effect; nearly all actives have a fitted effect of over 50% in size
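Activity of T. brucei pyruvate kinase was followed by Kinase-Glo Plus luminescence after the enzyme reacted 45 min at room temperature with 130 uM ADP (final) and substrate. Test compounds were added before ADP at multiple concentrations.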
CHX counter: counter-screen hit for Shiga toxin inhibitors, cycloheximide. max response, %. cell reporter, cycloheximide protein synthesis inhibition counterscreen. actives 12% (n = 300,000); in the data active = max response mostly above about 13%, no sharp cut-off; inactive = mostly below about 14%; also: read at 38.3 µM for the half of the compounds with a filed dose; 0% is about no effect
Sm TGR inh: inhibitors of Schistosoma mansoni thioredoxin glutathione reductase | Potency, µM (top dose mostly 114 µM), for inactives: at the highest dose activity change, negative = inhibition, most hits filed as inhibitors | purified TGR, DTNB reduction, TNB absorbance 405 nm | AID 485364 | actives 3% (n = 360,000) | Q962Y6; also: potency is read from the fitted curve at half-maximal effect; % is scaled to controls: 0 for no effect and ±100 for the full control effect; nearly all actives have a fitted effect of over 60% in size
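TGR 20 nM + NADPH 100 uM (dispensed conc.), cpd preinc 15 min RT; start with NADPH (500 uM addition) then DTNB (15 mM addition). Kinetic TNB absorbance, 405 nm filter. Four-parameter Hill fit across titration.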
Active calls of the source: *; [ ] = dose if it differs, or a comment. Unless noted, calls follow the shape of the dose curve; as a rule, active = well fitted curve in the direction sought with a large enough effect; inconclusive = small, poorly fitted or top-dose-only effect, or another doubt; inactive = no such curve, though single readings can be large; an effect the other way counts as inactive or inconclusive.

`O=C(O)CCc1ccc(-c2cccs2)n1NC(=O)c1cccs1` gave Giardia FBPA inh 6%, LmPK inhibitor 0%, Shiga toxin inh -3, TbPYK inhibitor -1%, CHX counter 7 and Sm TGR inh inconclusive.
`COc1ccc(CCc2nnc(CCC(=O)NCc3cc(C(C)C)no3)o2)cc1` gave Giardia FBPA inh 1%, LmPK inhibitor -15%, Shiga toxin inh 80*, TbPYK inhibitor -2%, CHX counter 35* and Sm TGR inh -3%[57.1 µM].
For CCCOc1ccc(-c2cnc(N)s2)cc1 the results were Giardia FBPA inh 17%, LmPK inhibitor -16%, Shiga toxin inh 64*, TbPYK inhibitor 1%, CHX counter 50* and Sm TGR inh -3%.
For O=C(NCCc1ccc(Cl)cc1)C12CC3CC(CC(O)(C3)C1)C2 the results were LmPK inhibitor 1%, Shiga toxin inh 17, TbPYK inhibitor -10%, CHX counter 19* and Sm TGR inh 4%.
Screening CC1=C(C)CC2(SC1)C(=O)N(c1ccccc1)N=C2N (stereo not drawn) returned Giardia FBPA inh -4%, LmPK inhibitor -1%, Shiga toxin inh 48*, TbPYK inhibitor -17%, CHX counter 23* and Sm TGR inh 0%.
For N=c1oc2cc(O)ccc2cc1C(=O)Nc1ccc(Cl)cc1 the results were Giardia FBPA inh -4%, LmPK inhibitor -1%, Shiga toxin inh 114*, TbPYK inhibitor 4%, CHX counter 43* and Sm TGR inh -25%.
For COc1cc(/C=N/n2c(C)n[nH]c2=S)ccc1OCc1ccc(F)cc1 the results were Giardia FBPA inh 8%, LmPK inhibitor -1%, Shiga toxin inh 65*, TbPYK inhibitor inconclusive, CHX counter 48* and Sm TGR inh 3%.
`COc1ccc2[nH]c(=O)c(CN(Cc3cccs3)Cc3nnnn3Cc3ccccc3)cc2c1` gave Giardia FBPA inh -4%, LmPK inhibitor 5%, Shiga toxin inh -7, CHX counter -4 and Sm TGR inh 0%.
Screening CC(=O)c1ccc(Oc2nc(C)nc3c2oc2ccccc23)cc1 returned TbPYK inhibitor -2% and Sm TGR inh -2%.
`Cc1ccc(NC(=O)CN2C(=O)CSc3ccc(S(=O)(=O)N4CCCC4)cc32)c(C)c1` gave TbPYK inhibitor -3% and Sm TGR inh 1%.
COc1ccc(CCc2nnc(CCC(=O)NCCc3ncccc3C)o2)cc1 was read as Giardia FBPA inh 6%, LmPK inhibitor -5%, Shiga toxin inh 25, TbPYK inhibitor 5%, CHX counter 21* and Sm TGR inh 0%[57.1 µM].
Screening CC(C)NC(=O)c1ccc2c3n(nc2c1)-c1ccccc1CO3 returned Giardia FBPA inh 6%, LmPK inhibitor 13µM*, Shiga toxin inh 30, TbPYK inhibitor inconclusive, CHX counter 22* and Sm TGR inh 6%.
For CNC1=C(Cl)C(=O)c2ccncc2C1=O the results were Giardia FBPA inh 22%.
CCn1c(=O)c(-c2nc3ccccc3[nH]2)c(O)c2ccccc21 was read as Giardia FBPA inh 3%, LmPK inhibitor 5%, Shiga toxin inh 35, TbPYK inhibitor -1%, CHX counter 22* and Sm TGR inh -2%.
For COC(=O)C1(C)COP(=O)(NC23CC4CC(CC(C4)C2)C3)OC1 (stereo not drawn) the results were TbPYK inhibitor -5%.
`Cc1cc(C)c2sc(NC(=O)c3ccc(N4C(=O)CCC4=O)cc3)nc2c1` gave Giardia FBPA inh 3%, LmPK inhibitor 7%, Shiga toxin inh 34, TbPYK inhibitor 0%, CHX counter 10 and Sm TGR inh 18%.
Screening COc1ccc(C2Nc3ccccc3C(=O)N2Cc2ccco2)cc1COc1ccc([N+](=O)[O-])cc1 (stereo not drawn) returned Giardia FBPA inh 2%, LmPK inhibitor -1%, Shiga toxin inh 21, TbPYK inhibitor -1%, CHX counter 18 and Sm TGR inh -6%.
